Bioassay records as filed in PubChem.
Most compounds without a hit are left out; they make up all but 3.5% or so of the library.
BoNT-A LC inh2 = BoNT/A light chain protease inhibitors, primary screen, biochemical, flow cytometry, MLPCN library. multiplex microsphere protease substrate cleavage. 0.17% of 360,000 active. inhibition, % at 10 µM; also: plate controls were buffer without enzyme for full effect and enzyme alone for no effect
Anthrax LF prot = Bacillus anthracis LF protease inhibitors, primary screen, biochemical, multiplex microsphere, MLPCN library; multiplex microsphere protease cleavage assay; 0.12% of 360,000 active; inhibition, % at 10 µM; AID 588501, 2011; also: plate controls were buffer without enzyme for full effect and enzyme alone for no effect
Target sequence (P15917 whole entry, looked up): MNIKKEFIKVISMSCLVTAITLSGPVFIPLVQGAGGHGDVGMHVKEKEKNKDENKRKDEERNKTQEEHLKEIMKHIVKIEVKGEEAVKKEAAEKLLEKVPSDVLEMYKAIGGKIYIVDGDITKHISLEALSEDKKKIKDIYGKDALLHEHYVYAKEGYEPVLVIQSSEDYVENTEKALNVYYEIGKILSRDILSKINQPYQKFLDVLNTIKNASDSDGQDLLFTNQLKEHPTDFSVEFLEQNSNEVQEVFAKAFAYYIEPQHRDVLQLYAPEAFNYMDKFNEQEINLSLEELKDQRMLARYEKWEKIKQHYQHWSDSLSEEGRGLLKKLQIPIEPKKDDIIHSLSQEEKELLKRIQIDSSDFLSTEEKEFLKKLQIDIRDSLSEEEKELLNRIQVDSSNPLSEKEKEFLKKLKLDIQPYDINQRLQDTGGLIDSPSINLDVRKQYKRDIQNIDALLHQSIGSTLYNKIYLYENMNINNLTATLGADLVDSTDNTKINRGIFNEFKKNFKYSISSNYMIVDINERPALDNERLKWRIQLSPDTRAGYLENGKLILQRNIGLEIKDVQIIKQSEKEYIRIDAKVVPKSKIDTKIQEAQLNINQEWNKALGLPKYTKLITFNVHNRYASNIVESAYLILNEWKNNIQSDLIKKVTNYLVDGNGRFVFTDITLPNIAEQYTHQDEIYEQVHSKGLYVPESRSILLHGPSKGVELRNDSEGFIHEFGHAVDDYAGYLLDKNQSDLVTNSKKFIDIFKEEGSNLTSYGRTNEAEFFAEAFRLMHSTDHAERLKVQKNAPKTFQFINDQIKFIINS
Autofluor counter = flagged as autofluorescent in microsphere protease counterscreen; compound autofluorescence counterscreen, microsphere flow cytometry; stronger effect = higher value; 3.1% of 360,000 active; fluorescence intensity (no concentration beside the values); in the data active = fluorescence intensity above about 16000; inconclusive = no clear call, values can overlap the other calls
BoNT F protease = BoNT/F light chain protease inhibitors, primary screen, biochemical, flow cytometry, MLPCN library; inhibition, % at 10 µM; Botulinum neurotoxin type F light chain protease (Clostridium botulinum); 0.22% of 360,000 active; Multiplex microsphere protease cleavage assay; AID 588497, 2011; in the data active = inhibition above about 35%, passing the limit was not always enough; inconclusive = no clear call, values can overlap the other calls; also: plate controls were buffer without enzyme for full effect and enzyme alone for no effect
Starred values were filed as active, the others as inactive; ? = inconclusive. Rule as the data show it, unless noted: active = inhibition above about 30%; inconclusive = no clear call, values can overlap the other calls; inactive = below that.

SMILES	BoNT-A LC inh2	Anthrax LF prot	Autofluor counter	BoNT F protease
COC(=O)[C@H](CCSC)NC(=O)Nc1ccc(C)c(C)c1	4.2	1.5	21760*	5.2
CCOC(=O)C1CCCN(C(=O)c2ccc3nc(-c4cccc(OC)c4)oc3c2)C1 (stereo not given)	2.6	-2.0	4366	2.6
O=C(Cc1ccc(F)cc1)c1ccc(O)cc1O	1.1	-1.1	19761*	1.0
O=C(N/N=C/c1ccc(N2CCOCC2)o1)c1cccc(C(F)(F)F)c1	-1.0	-2.6	24154*	-2.9
COc1cc(OC)c(OC)cc1CCC(C)NC(=O)Cc1ccccc1 (stereo not given)	-3.1	-4.7	3551	-6.7
CCN(CC)c1ccc(/C=c2\sc3nnc(-c4ccccc4Cl)n3c2=O)cc1	176.5*	80.5*	9724	125.0*
O=C(NCc1ccco1)c1cc(-c2ccc3c(c2)OCO3)on1	-4.3	-2.9	17176*	-6.5
CCOP(=O)(OCC)c1nc(/C=C/c2ccccc2)oc1NCc1ccc(OC)cc1	-6.1	-13.8	24914*	-7.3
Cc1c(C(=O)NCc2ccccn2)oc2ccc(Br)cc12	-1.9	-1.4	5196	-6.6
Cc1cccc(CN2[C@H](COCc3ccccc3)C=CS2(=O)=O)c1	0.1	-13.4	5824	1.5
COc1ccc(NC(=O)CSc2nnc(C)s2)cc1S(=O)(=O)N1CCOCC1	0.1	0.3	3292	4.9
O=C(c1cc(-c2ccccc2)nc2ccccc12)N1CCC2(CC1)OCCO2	-1.3	-0.2	23724*	-2.1
O=C(c1cccn2c(=O)c3ccccc3nc12)N1CCN(c2ccccn2)CC1	-3.1	2.0	23291*	-2.1
CCN(CC)c1ccc(C(=O)NNC(=O)Cn2c(=O)cnc3ccccc32)cc1	0.0	3.7	2937	1.0
COc1cc(/C=C(\CCC(=O)O)c2nc3ccccc3s2)ccc1OCC(=O)Nc1c(Cl)cccc1Cl	-24.5	-2.4	?	-36.3
O=C(Cc1ccccc1)N/N=C/c1cc(Br)c(Br)o1	?	2.1	16918*	-4.0
COc1ccc(-c2cc(C(=O)Nc3cccc(Cl)c3)no2)cc1	1.6	-3.0	3096	1.5
O=C(O)c1cccc(NC(=O)c2ccc(N3C(=O)c4ccc(C(=O)Nc5cccc(C(=O)O)c5)cc4C3=O)cc2)c1	-1.1	-3.7	4355	-4.2
COc1cc(OC)cc(C(=O)Nc2cccc(C(C)=O)c2)c1	1.4	-2.6	22501*	-1.2
CCOC(=O)N1CCN(C(=S)Nc2cccc(C)c2)CC1	-1.8	-13.0	23824*	-4.4
Cc1cc(C)c(C(=O)CSc2nc3ccccc3c(=O)[nH]2)cc1C	-0.9	-2.2	4376	-4.7
CCOC(=O)C(Cc1ccccc1)(NC(C)=O)C(=O)OCC	0.2	-4.1	4348	2.2
COC(=O)c1ccccc1NC(=O)Oc1ccc(C(C)C)cc1	-0.9	-3.4	24059*	-3.7
CCN1CCN(CC(O)COC(C)C)CC1 (stereo not given)	-0.3	-2.2	20191*	-0.6
COc1ccc(-c2cc(C(=O)Nc3ccccc3SC)no2)cc1OC	1.6	-3.1	23175*	-1.2
SMILES	BoNT-A LC inh2	Anthrax LF prot	Autofluor counter	BoNT F protease
CCN(Cc1ccccc1)C(=O)Cn1cc(S(=O)(=O)NC)c(S(=O)(=O)NC)c1	0.1	13.7	3756	-7.7
COc1ccc(NC(=O)C2(C)CCN2CCOc2ccc(C)cc2)cc1OC (stereo not given)	-0.1	-3.5	3795	-7.2
CCN1C(=O)c2cccc3c(NS(=O)(=O)c4ccc(NC(C)=O)cc4)ccc1c23	?	?	?	5.8
COn1c(-c2ccc(Cl)cc2)nc2ccc(Cl)cc21	0.4	-1.6	23040*	-0.7
CC(Oc1ccccc1Cl)C(=O)/C=C/N(C)C (stereo not given)	3.5	0.4	20970*	4.9
O=S(=O)(c1ccc(NC(=S)N/N=C/c2c3ccccc3cc3ccccc23)cc1)N1CCOCC1	32.6*	13.8	3214	1.7
O=C(O)CCC(C(=O)O)N1C(=O)C2C3CCC(C3)C2C1=O (stereo not given)	-0.2	-0.9	3830	-0.3
O=C(CSc1nc2ccccc2c(=O)n1Cc1ccc(C(=O)NC2CC2)cc1)NCc1ccco1	2.6	1.2	19257*	3.4
Clc1ccc(COn2c(-c3ccc(Cl)cc3)nc3ccccc32)cc1	?	0.1	21296*	-7.2
CCC(=O)C1CCCN(C(=O)c2cccc(OC3CCN(S(C)(=O)=O)CC3)c2)C1 (stereo not given)	-1.5	-2.1	4330	6.1
CCC(Oc1cc(Cl)ccc1Cl)C(=O)NNC(=O)CCC(=O)O (stereo not given)	-0.4	-1.8	2944	-4.5
Cc1ccc(NC(=O)c2cc3nc(C)cc(C)n3n2)cc1	0.5	-3.8	20310*	2.0
CCN(Cc1ccncc1)Cc1ccc(Br)cc1	-1.4	9.8	3913	-13.8
Cc1ccc(S(=O)(=O)NCCN=C(CN2CCCC2)NS(=O)(=O)c2ccc(C)cc2)cc1	?	-8.0	24857*	-4.9
Cc1nc(-c2cccnc2)sc1C(=O)Nc1ccc(C(F)(F)F)cc1	?	0.4	22745*	-3.1
O=C(NNC(=O)c1cc(OCC(F)(F)F)ccc1OCC(F)(F)F)c1cccc(C(F)(F)F)c1	0.0	-2.4	2889	-2.0
CCN(CC)S(=O)(=O)c1cccc(-n2c(O)c(C=Nc3ccccc3C(=O)O)c3ccccc3c2=O)c1	-2.2	-9.6	5620	-5.1
CNC(=S)N1CCc2sccc2C1C (stereo not given)	0.0	-0.7	6227	0.3
Cc1ccc2c(c1)sc1nc(=O)n(-c3ccc(Cl)c(Cl)c3)c(=O)n12	?	-2.5	22447*	-4.6
CCn1c(COc2ccccc2C)nnc1SCC(=O)N1CCCCC1	-0.1	-4.8	9214	-3.1
COc1ccc(C(=O)N/C(=C/c2cccs2)C(=O)NCCCn2ccnc2)cc1OC	0.8	0.1	20263*	0.3
O=C(c1c(F)cccc1F)N1CCCc2ccccc21	-1.2	-2.3	4551	?
CCOC(=O)c1ccc(NC(=O)CC2C(=O)N(c3ccccc3)C(=O)N2CCCOC)cc1 (stereo not given)	0.0	-4.4	19974*	-0.9
O=Cc1ccc(Sc2nnc(-c3ccccc3)o2)c([N+](=O)[O-])c1	?	-7.1	19318*	4.1
COCCCNC(=O)C1CCN(c2ncccn2)CC1	0.4	-7.4	8467	-1.1
SMILES	BoNT-A LC inh2	Anthrax LF prot	Autofluor counter	BoNT F protease
COc1ccc(CNCCSc2nnnn2C)c(OC)c1OC	-0.6	-1.6	4273	-2.3
O=C(NCCCn1ccnc1)c1cc2c(s1)CCCCC2	-5.4	0.1	25451*	-8.8
COC(=O)Nc1ccc(S(=O)(=O)NCCO)cc1	-4.1	-1.5	18225*	-6.6
Cc1ccc(C(=O)c2coc3cc([N+](=O)[O-])c(O)c([N+](=O)[O-])c23)cc1	1.4	1.6	1831	5.0
CCc1nn(CC(=O)N2CCN(c3ccc(F)cc3)CC2)c(=O)c2cc3occc3n12	0.6	-2.1	6148	4.7
COC(=O)c1cc(=O)nc(NN=Cc2ccco2)s1	-0.2	-4.1	5858	-1.9
